Measured values from PubChem BioAssay (EPA / NIEHS).
“And” between values parts separate entries of the source, which are not always exact repeats. Equal values may be shown once. A structure can be active in one record and inactive in another. The source made the active and inactive calls. The calls were made as follows: active = hit-call score of the fitted dose curve at least 0.9, where 1 is the maximum; inactive = score below 0.9.

System: not listed separately
Assay: ATG_AP_2_CIS: Attagene CIS-FACTORIAL HepG2 Assay for human Activator Protein 2 (AP-2) (AID 2282932)
Settings: HepG2 AP-2 cis-reporter, Attagene transcription factor profiling; actives raise or lower the signal
Procedure, shortened: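 Step one: transient transfection of HepG2 with reporter transcription units. Step two: 24 h chemical exposure. Step three: RNA extraction, RT-PCR, labelled fragment analysis by capillary electrophoresis; DMSO serves as baseline.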

| Structure (SMILES) | outcome |
| --- | --- |
| CC(C)(C)CC(C)(C)c1ccc(O)c(-n2nc3ccccc3n2)c1 | inactive |
| CCc1ccc(CCOc2ccc(CC3SC(=O)NC3=O)cc2)nc1 (stereo not given) | inactive |
| Oc1cc2ccccc2c2ccccc12 | inactive |
| CC[C@H](C)[C@@H](C(=O)O)n1sc2ccccc2c1=O | inactive |
| CN1CCN(c2ccccc2/C=C2\SCCN(c3ccc(Cl)c(Cl)c3)C2=O)CC1 | inactive |
| CCc1nn(C2CCCCC2)c2cc(C3(C#N)CCC(C(=O)O)CC3)ccc12 (stereo not given) | inactive |
| CC[C@H](c1ccc(O)cc1)[C@@H](CC)c1ccc(O)cc1 | inactive |
| N#C[C@@H]1CC(F)(F)CN1C(=O)CNC1CC2CCC(C1)N2c1ncccn1 (stereo not given in full) | inactive |
| CCCCCCCCCCCCc1ccccc1S(=O)(=O)O | inactive |
| COCC(C)O (stereo not given) | inactive |
| OC1CCCCC1 | inactive |
| O=[N+]([O-])c1ccc(O)cc1 | inactive |
| O=C(OCCOCCOC(=O)c1ccccc1)c1ccccc1 | inactive |
| CCC(C)(C)C1CCC(O)CC1 (stereo not given) | inactive |
| c1ccc2cc3c(ccc4ccccc43)cc2c1 | inactive |
| CCCOC(=O)c1ccc(O)cc1 | inactive |
| CN1CCC[C@H]1c1cccnc1 | inactive |
| NC(=O)N(O)[C@@H]1C=C[C@H](Oc2cccc(Oc3ccc(F)cc3)c2)C1 | inactive |
| COC(=O)CCCCC(=O)OC | inactive |
| CC(O)CO (stereo not given) | inactive |
| CC(=O)CC(C)(C)O | inactive |
| CCCCC(CC)COC(=O)CCCCC(=O)OCc1ccccc1 (stereo not given) | inactive |
| CCCCCCCCOC(=O)CCCCCCCCC(=O)OCCCCCCCC | inactive |

System: not listed separately
Assay: ATG_BRE_CIS: Attagene CIS-FACTORIAL HepG2 Assay for human Bone Morphogenetic Protein (BMP) Response Element (BRE) (AID 2282933)
Settings: HepG2 BMP response element reporter, Attagene transcription factor profiling; actives raise or lower the signal
Procedure, shortened: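 HepG2 cells transiently transfected with multiplexed cis-element reporter units were dosed with chemical for 24 h. Reporter mRNA was measured by RT-PCR with fluorescent labelling, HpaI digestion and capillary electrophoresis; bidirectional fitting relative to DMSO.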

| Structure (SMILES) | outcome | AC50 |
| --- | --- | --- |
| CC(C)(C)CC(C)(C)c1ccc(O)c(-n2nc3ccccc3n2)c1 | inactive |  |
| CC(=O)NC1(c2cccc(F)c2)CCN(CC[C@@]2(c3ccc(Cl)c(Cl)c3)CN(c3ccccc3)C(=O)CO2)CC1 |  | 61.8 µM (active) |
| CCc1ccc(CCOc2ccc(CC3SC(=O)NC3=O)cc2)nc1 (stereo not given) | inactive |  |
| CCOC(=O)CC(O)(CC(=O)OCC)C(=O)OCC | inactive |  |
| Oc1cc2ccccc2c2ccccc12 | inactive |  |
| CC[C@H](C)[C@@H](C(=O)O)n1sc2ccccc2c1=O | inactive |  |
| CCCCC[C@H](O)CC(=O)CCc1ccc(O)c(OC)c1 | inactive |  |
| CN1CCN(c2ccccc2/C=C2\SCCN(c3ccc(Cl)c(Cl)c3)C2=O)CC1 | inactive |  |
| Cc1oc(-c2ccccc2)nc1CCOc1ccc(C[C@H](Nc2ccccc2C(=O)c2ccccc2)C(=O)O)cc1 |  | 11 µM (active) |
| CCc1nn(C2CCCCC2)c2cc(C3(C#N)CCC(C(=O)O)CC3)ccc12 (stereo not given) | inactive |  |
| CC[C@H](c1ccc(O)cc1)[C@@H](CC)c1ccc(O)cc1 | inactive |  |
| N#C[C@@H]1CC(F)(F)CN1C(=O)CNC1CC2CCC(C1)N2c1ncccn1 (stereo not given in full) | inactive |  |
| CCCCCCCCCCCCc1ccccc1S(=O)(=O)O | inactive |  |
| OCCC(F)(F)C(F)(F)C(F)(F)C(F)(F)C(F)(F)C(F)(F)C(F)(F)C(F)(F)F | inactive |  |
| C[C@@H]1C[C@H]2[C@@H]3CCC4=CC(=O)C=C[C@]4(C)[C@@]3(F)[C@@H](O)C[C@]2(C)[C@@]1(O)C(=O)COP(=O)(O)O | inactive |  |
| COCC(C)O (stereo not given) | inactive |  |
| OC1CCCCC1 | inactive |  |
| O=[N+]([O-])c1ccc(O)cc1 | inactive |  |

| Structure (SMILES) | outcome | AC50 |
| --- | --- | --- |
| CC(C)(C)c1cc(C(C)(C)C)c(O)c(C(C)(C)C)c1 | inactive |  |
| O=C(OCCOCCOC(=O)c1ccccc1)c1ccccc1 | inactive |  |
| CCC(C)(C)C1CCC(O)CC1 (stereo not given) | inactive |  |
| Cc1cc(CCN2CCN(c3nsc4ccccc34)CC2)cc2c1NC(=O)CC2(C)C | inactive |  |
| c1ccc2cc3c(ccc4ccccc43)cc2c1 | inactive |  |
| CCCOC(=O)c1ccc(O)cc1 | inactive | 79.3 µM (active) |
| CN1CCC[C@H]1c1cccnc1 | inactive |  |
| NC(=O)N(O)[C@@H]1C=C[C@H](Oc2cccc(Oc3ccc(F)cc3)c2)C1 | inactive |  |
| COC(=O)CCCCC(=O)OC | inactive |  |
| CC(O)CO (stereo not given) | inactive |  |
| O=C(O)Cc1cc(I)c(Oc2cc(I)c(O)c(I)c2)c(I)c1 | inactive | 51 µM (active) |
| CC(=O)CC(C)(C)O | inactive |  |
| CCN(CC)CCNc1ccc(CNC=O)c2sc3ccc(OC)cc3c(=O)c12 |  | 0.505 µM (active) |
| CCCCC(CC)COC(=O)CCCCC(=O)OCc1ccccc1 (stereo not given) | inactive |  |
| CC#C[C@]1(O)CC[C@H]2[C@@H]3CCC4=CC(=O)CCC4=C3[C@@H](c3ccc(N(C)C)cc3)C[C@@]21C |  | 22.4 µM (active) [middle of 4 runs] |
| c1ccc2c(c1)Cc1ccccc1-2 | inactive |  |
| CCCCCCCCOC(=O)CCCCCCCCC(=O)OCCCCCCCC | inactive |  |

Target: Retinoic acid receptor alpha (Homo sapiens) (UniProt P10276)
Sequence (P10276 whole entry, looked up): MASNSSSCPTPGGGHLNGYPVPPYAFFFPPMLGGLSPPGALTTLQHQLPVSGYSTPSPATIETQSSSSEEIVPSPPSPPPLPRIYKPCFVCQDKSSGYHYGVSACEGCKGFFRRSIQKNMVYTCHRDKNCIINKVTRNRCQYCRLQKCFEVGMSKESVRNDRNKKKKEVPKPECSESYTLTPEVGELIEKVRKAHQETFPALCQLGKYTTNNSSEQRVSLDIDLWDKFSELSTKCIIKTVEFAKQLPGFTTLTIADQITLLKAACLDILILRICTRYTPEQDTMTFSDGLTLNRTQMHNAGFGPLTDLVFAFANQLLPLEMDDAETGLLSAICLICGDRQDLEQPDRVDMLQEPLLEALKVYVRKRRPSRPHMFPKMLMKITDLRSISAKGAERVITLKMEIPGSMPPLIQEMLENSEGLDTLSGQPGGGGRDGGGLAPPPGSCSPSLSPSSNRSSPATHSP
Assay: ATG_DR5_RAR_CIS: Attagene CIS-FACTORIAL HepG2 Assay for human Retinoic Acid Receptor Alpha (RARE), DR5 submotif (AID 2282934);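 as to AC50: reporter responds to endogenous RAR alpha beta and gamma in HepG2 not RARA alone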
Settings: HepG2 Attagene cis-factorial RARE DR5 reporter, mRNA; actives raise or lower the signal
Procedure, shortened: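 Reporter transcripts from a DR5-regulated unit, measured via RT-PCR plus capillary electrophoresis, reflect endogenous RAR activity in transiently transfected human HepG2 liver cells. Exposure lasted 24 h; gain or loss of signal scored against DMSO.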

| Structure (SMILES) | outcome | AC50 |
| --- | --- | --- |
| CC(C)(C)CC(C)(C)c1ccc(O)c(-n2nc3ccccc3n2)c1 | inactive |  |
| CC(=O)NC1(c2cccc(F)c2)CCN(CC[C@@]2(c3ccc(Cl)c(Cl)c3)CN(c3ccccc3)C(=O)CO2)CC1 |  | 62 µM (active) |
| CCOC(=O)CC(O)(CC(=O)OCC)C(=O)OCC | inactive |  |
| Oc1cc2ccccc2c2ccccc12 | inactive |  |
| CC[C@H](C)[C@@H](C(=O)O)n1sc2ccccc2c1=O | inactive |  |
| CCCCC[C@H](O)CC(=O)CCc1ccc(O)c(OC)c1 | inactive |  |
| CN1CCN(c2ccccc2/C=C2\SCCN(c3ccc(Cl)c(Cl)c3)C2=O)CC1 | inactive |  |
| Cc1oc(-c2ccccc2)nc1CCOc1ccc(C[C@H](Nc2ccccc2C(=O)c2ccccc2)C(=O)O)cc1 | inactive |  |
| CCc1nn(C2CCCCC2)c2cc(C3(C#N)CCC(C(=O)O)CC3)ccc12 (stereo not given) |  | 0.941 µM (active) |
| N#C[C@@H]1CC(F)(F)CN1C(=O)CNC1CC2CCC(C1)N2c1ncccn1 (stereo not given in full) | inactive |  |
| CCCCCCCCCCCCc1ccccc1S(=O)(=O)O | inactive |  |
| OC1CCCCC1 | inactive |  |
| O=[N+]([O-])c1ccc(O)cc1 | inactive |  |
| O=C(OCCOCCOC(=O)c1ccccc1)c1ccccc1 | inactive |  |
| CCC(C)(C)C1CCC(O)CC1 (stereo not given) | inactive |  |
| Cc1cc(CCN2CCN(c3nsc4ccccc34)CC2)cc2c1NC(=O)CC2(C)C |  | 3.74 µM (active) |
| c1ccc2cc3c(ccc4ccccc43)cc2c1 | inactive |  |
| CCCOC(=O)c1ccc(O)cc1 | inactive | 25.2 µM (active) |
| NC(=O)N(O)[C@@H]1C=C[C@H](Oc2cccc(Oc3ccc(F)cc3)c2)C1 | inactive |  |
| COC(=O)CCCCC(=O)OC | inactive |  |
| CC(O)CO (stereo not given) | inactive |  |
| O=C(O)Cc1cc(I)c(Oc2cc(I)c(O)c(I)c2)c(I)c1 |  | 41.1 µM (active) and 32.5 µM (active) |
| CC(=O)CC(C)(C)O | inactive |  |
| CCN(CC)CCNc1ccc(CNC=O)c2sc3ccc(OC)cc3c(=O)c12 |  | 0.457 µM (active) |
| CCCCC(CC)COC(=O)CCCCC(=O)OCc1ccccc1 (stereo not given) | inactive |  |
| CC#C[C@]1(O)CC[C@H]2[C@@H]3CCC4=CC(=O)CCC4=C3[C@@H](c3ccc(N(C)C)cc3)C[C@@]21C | inactive | 7.96 µM (active) |
| c1ccc2c(c1)Cc1ccccc1-2 | inactive |  |
| CCCCCCCCOC(=O)CCCCCCCCC(=O)OCCCCCCCC | inactive |  |
